{"source": "PubChem BioAssay (Tox21)", "note": "Unmarked numbers belong to inactive results. The source made the active and inactive calls. Calls follow the shape of the dose curve; as a rule, active = well fitted activation curve with a large enough effect in the repeat runs; inconclusive = weak or mixed curves; inactive = flat fitted curve, though single readings scatter. % is scaled to controls: 0 for no effect and ±100 for the full control effect; potency is read from the fitted curve at half-maximal effect.", "data": [{"assay": "A CellTox Green Cytotoxicity Assay to monitor cytotoxicity in HepG2 cells - 0 hour (AID 1224882); also: nearly all actives have a fitted effect of over 35% in size", "conditions": "CellTox Green fluorescence; series mostly up to 76.8 µM; cytotoxicity: at the top concentration", "outline": "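Fluorescent DNA-binding dye, 600 HepG2 cells/well, 5 h preincubation then compound in DMSO; same plates read at 0–40 h, 37 C.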", "values": [{"smiles": "Clc1ccc2cc3ccccc3cc2c1", "cytotoxicity": "9.54%"}, {"smiles": "Nc1ccccc1O", "cytotoxicity": "-4.21%"}, {"smiles": "Cc1oc(-c2ccccc2)nc1CCC(=O)c1ccc(CC2SC(=O)NC2=O)cc1", "note": "(centres undefined)", "cytotoxicity": "-14.8% [at 35.3 µM]"}, {"smiles": "CS(=O)(=O)CCNCc1ccc(-c2ccc3ncnc(Nc4ccc(OCc5cccc(F)c5)c(Cl)c4)c3c2)o1", "cytotoxicity": "-6.41% [at 35.3 µM]"}, {"smiles": "O=C(O)c1c(Cl)cccc1Cl", "cytotoxicity": "-2.99%"}, {"smiles": "CCC1OCC(COc2ccc(Oc3ccccc3)cc2)O1", "note": "(centres undefined)", "cytotoxicity": "0.152%"}, {"smiles": "CCN(Cc1cccnc1)C(=O)c1cccc(Cl)c1[C@]1(C)C(=O)N(Cc2ccc(OC)cc2OC)c2ccc(Cl)cc21", "cytotoxicity": "-1.91%"}, {"smiles": "Cn1cc(C(=O)[C@@H]2CCc3nc[nH]c3C2)c2ccccc21", "cytotoxicity": "-8.79% [at 35.3 µM]"}, {"smiles": "Cc1ccc(O)c2ncccc12", "cytotoxicity": "-10.3% [at 35.3 µM]"}, {"smiles": "COCCCC/C(=N\\OCCN)c1ccc(C(F)(F)F)cc1", "cytotoxicity": "6.33% [at 35.3 µM]"}, {"smiles": "CCCCCCCCCCCCCCCCCC[N+](C)(C)Cc1ccccc1", "cytotoxicity": "1.55%"}, {"smiles": "CCN(C(=O)c1cc(C)cc(OC[C@H](C)Nc2ccncc2)c1)C(C)C", "cytotoxicity": "2.36% [at 35.3 µM]"}, {"smiles": "O=[N+]([O-])c1cc([N+](=O)[O-])c2ccc(S(=O)(=O)O)cc2c1O", "cytotoxicity": "-21.3%"}, {"smiles": "Cc1cccc(CN2CCN(C(c3ccccc3)c3ccc(Cl)cc3)CC2)c1", "note": "(centres undefined)", "cytotoxicity": "-2.55% [at 35.3 µM]"}, {"smiles": "CCCCN1C(=O)[C@@H]([C@H](O)C2CCCCC2)NC(=O)C12CCN(Cc1ccc(Oc3ccc(C(=O)O)cc3)cc1)CC2", "cytotoxicity": "1.04%"}, {"smiles": "Cc1onc(-c2ccccc2Cl)c1C(=O)N[C@@H]1C(=O)N2[C@@H]1SC(C)(C)[C@@H]2C(=O)O", "cytotoxicity": "-2.8% [at 35.3 µM]"}, {"smiles": "O=C1CCCCCN1SSN1CCCCCC1=O", "cytotoxicity": "3.8%"}, {"smiles": "CCCCCOc1ccccc1/C(=C\\SC)n1ccnc1", "cytotoxicity": "-4.99% [at 35.3 µM]"}, {"smiles": "Cc1[nH]nc2c1N=C(c1ccccc1Cl)c1cc([N+](=O)[O-])ccc1N2", "cytotoxicity": "-10.9%"}, {"smiles": "c1cc(C(c2ccc(OCC3CO3)cc2)c2ccc(OCC3CO3)cc2)ccc1OCC1CO1", "note": "(centres undefined)", "cytotoxicity": "-2.65%"}, {"smiles": "CCCCCCCCOC(=O)c1ccc(O)cc1", "Potency": "inactive"}, {"smiles": "CO[Si](CCCNc1ccccc1)(OC)OC", "cytotoxicity": "0.261%"}, {"smiles": "CCCCCCCCS(=O)C(C)Cc1ccc2c(c1)OCO2", "note": "(centres undefined)", "cytotoxicity": "2.63%"}, {"smiles": "Cc1c(C)c2c(c(C)c1OC(=O)CCC(=O)O)CC[C@@](C)(CCC[C@H](C)CCC[C@H](C)CCCC(C)C)O2", "cytotoxicity": "0.29%"}, {"smiles": "CCOC(=O)/C=C(C)/C=C/C=C(C)/C=C/c1c(C)cc(OC)c(C)c1C", "cytotoxicity": "1.97% [at 35.3 µM]"}, {"smiles": "CC[C@H](c1ccc(O)cc1)[C@@H](CC)c1ccc(O)cc1", "Potency": "inactive"}, {"smiles": "Cc1nc(-c2ccc3c(c2)CCN(CCC2CCC(NC(=O)/C=C/c4ccc(F)cc4)CC2)CC3)no1", "note": "(centres undefined)", "cytotoxicity": "0.619% [at 35.3 µM]"}, {"smiles": "Cc1cc(O)c(C(C)(C)C)cc1C(C)(C)C", "cytotoxicity": "0.726%"}, {"smiles": "CCCCC(CC)CN=C(N)NC(N)=NCCCCCCN=C(N)NC(N)=NCC(CC)CCCC", "note": "(centres undefined)", "cytotoxicity": "-0.229% [at 35.3 µM]"}, {"smiles": "O=C(N/N=C/c1ccccc1O)c1ccncc1", "cytotoxicity": "-5.21% [at 35.3 µM]"}, {"smiles": "CCN(C(=O)N(CC)c1ccccc1)c1ccccc1", "cytotoxicity": "0.976%"}, {"smiles": "Fc1ccc([C@@H]2CCNC[C@H]2COc2ccc3c(c2)OCO3)cc1", "cytotoxicity": "-8.46% [at 35.3 µM]"}, {"smiles": "CC[C@@]1(O)C(=O)OCc2c1cc1n(c2=O)Cc2cc3c(CN(C)C)c(O)ccc3nc2-1", "Potency": "23.9 µM (active)"}, {"smiles": "O=C1c2ccccc2Cc2ccccc21", "cytotoxicity": "2.8%"}]}]}
